Here are results for eight molecules from PubChem BioAssay (NCI).

Test systems include NCI-H23 lung; NCI-H226 lung; NCI-H322M lung; HOP-62 NSCLC; NCI-H460 lung; HOP-92 NSCLC; NCI-H522 lung; A549/ATCC NSCLC; 786-0 renal; COLO 205 colon; DU-145 prostate; K-562 leukemia; MALME-3M melanoma; MDA-MB-231 breast; RXF 393 renal; SF-268 CNS; SF-295 CNS; SF-539 CNS; UACC-257 melanoma; M14 melanoma.
Holding throughout (test): NCI-60 one-dose screen, 48 h (100 = growth as untreated, 0 = no growth, -100 = all killed)
What all share (conditions): 10 µM unless noted

Compounds without any hit were thinned out: in the full panel of roughly 83,000, 20% have a hit.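 Compound tested at a single concentration for 48 hours in 96-well plates; a percent growth value below 10 was scored as active.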 Unmarked numbers belong to inactive results. Active and inactive are the calls of the source.

For the molecule `Cc1oc(-c2ccc(Cl)cc2)nc1C1=NN(C(=O)c2ccncc2)C(c2ccccc2)C1` (stereo not given), the growth was 87.3% with NCI-H23 lung; 84.6% in the assay on NCI-H226 lung; 93.7% in the assay on NCI-H322M lung; 107% in the assay with HOP-62 NSCLC; 98.6% in the assay with NCI-H460 lung; 96.1% with HOP-92 NSCLC. The growth with NCI-H522 lung is 86.6%; in the assay on A549/ATCC NSCLC it was 87.7%; in the assay with 786-0 renal, 83.4%; in the assay with COLO 205 colon, 108%; in the assay on DU-145 prostate, 101%; in the assay on K-562 leukemia it was 85.9%. Further, the growth with MALME-3M melanoma was 101%; in the assay on MDA-MB-231 breast, 76.7%; with RXF 393 renal, 82.3%; with SF-268 CNS it was 89.2%; in the assay with SF-295 CNS it was 89.4%; in the assay with SF-539 CNS, 95.6%. The growth in the assay with UACC-257 melanoma is 103%; in the assay on M14 melanoma, 99.2%.

Turning to `COc1cc2c(c(OC)c1OC)C(=O)CC(c1cccc(C(=O)Nc3ccccc3Br)c1)O2` (stereo not given), the growth is 102% with NCI-H23 lung; 86% in the assay with NCI-H226 lung; 98.1% in the assay on NCI-H322M lung; 97.1% in the assay on HOP-62 NSCLC; 110% in the assay on NCI-H460 lung; 68.4% in the assay on HOP-92 NSCLC. Besides, the growth was 69.9% with NCI-H522 lung; 97.8% in the assay on A549/ATCC NSCLC; 88% in the assay with 786-0 renal; 95.4% in the assay on COLO 205 colon; 83.7% with DU-145 prostate; 74.1% in the assay on K-562 leukemia. For the same molecule, the growth with MALME-3M melanoma is 99.6%; in the assay on MDA-MB-231 breast, 91.1%; with RXF 393 renal, 110%; in the assay on SF-268 CNS, 73.8%; in the assay with SF-295 CNS, 98.1%; with SF-539 CNS, 90.4%. In addition, the growth with UACC-257 melanoma is 92.7%; in the assay on M14 melanoma, 91.1%.

Turning to `CSc1nc(-c2ccco2)c(C#N)c(=O)n1C`, the growth in the assay with NCI-H23 lung is 66.1%; with NCI-H226 lung it was 101%; with NCI-H322M lung, 89.6%; with HOP-62 NSCLC, 89.5%; with NCI-H460 lung, 105%; in the assay with HOP-92 NSCLC, 91.6%. In addition, the growth in the assay with NCI-H522 lung is 100%; in the assay on A549/ATCC NSCLC, 100%; with 786-0 renal, 104%; in the assay on COLO 205 colon, 97.2%; in the assay on DU-145 prostate it was 106%; with K-562 leukemia, 101%. The growth in the assay on MALME-3M melanoma was 88.8%; in the assay on MDA-MB-231 breast, 107%; in the assay on RXF 393 renal, 112%; in the assay on SF-268 CNS it was 106%; in the assay on SF-295 CNS, 97.9%; with SF-539 CNS, 89.7%. For the same molecule, the growth in the assay with UACC-257 melanoma was 96.9%; in the assay with M14 melanoma it was 108%.

Turning to `CCOC(=O)C#Cc1c(C(=O)OCC)nnn1[C@@H]1O[C@H](COC)[C@@H](OC)[C@H]1OC`, the growth is 101% with NCI-H23 lung; 82.6% in the assay with NCI-H226 lung; 92.9% with NCI-H322M lung; 97.8% in the assay with HOP-62 NSCLC; 109% with NCI-H460 lung; 68.5% with HOP-92 NSCLC. Further, the growth with NCI-H522 lung was -58.7% (active); with A549/ATCC NSCLC, 95.9%; with 786-0 renal it was 84.2%; in the assay on COLO 205 colon, -54.7% (active); with DU-145 prostate, 92.6%; with K-562 leukemia, 9.33% (active). For the same molecule, the growth was 25.8% with MALME-3M melanoma; 107% with MDA-MB-231 breast; 14% with RXF 393 renal; 106% in the assay on SF-268 CNS; 95.1% in the assay with SF-295 CNS; 84.7% in the assay on SF-539 CNS. Moreover, the growth in the assay with UACC-257 melanoma was 59.3%; with M14 melanoma, 61.8%.

As to `Nc1c(Cl)cc(/C=C2\C=Cc3ccccc32)cc1Cl`, the growth was 97.4% in the assay on NCI-H23 lung; 98.7% in the assay with NCI-H226 lung; 106% in the assay on NCI-H322M lung; 102% in the assay on HOP-62 NSCLC; 112% in the assay with NCI-H460 lung; 99.6% with HOP-92 NSCLC. Also, the growth in the assay on NCI-H522 lung was 93.1%; in the assay with A549/ATCC NSCLC, 92.7%; in the assay on 786-0 renal, 102%; in the assay with COLO 205 colon, 102%; in the assay with DU-145 prostate it was 97.8%; in the assay on K-562 leukemia, 100%. Besides, the growth in the assay with MALME-3M melanoma was 119%; in the assay with MDA-MB-231 breast, 113%; with RXF 393 renal it was 103%; in the assay on SF-268 CNS, 105%; in the assay on SF-295 CNS, 115%; with SF-539 CNS, 97.5%. For the same molecule, the results for the growth in the assay on UACC-257 melanoma and in the assay with M14 melanoma were 98.3% and 105%, respectively.

For `O=C(Nc1cc(Cl)ccc1O)c1ccccc1Nc1ccnc(C(F)(F)F)c1`, the growth with NCI-H23 lung is -5.07% (active); in the assay with NCI-H226 lung, 50.9%; in the assay with NCI-H322M lung, 30.9%; in the assay with HOP-62 NSCLC, 16.6%; in the assay on NCI-H460 lung, 2.15% (active); in the assay with HOP-92 NSCLC, 49.1%. Also, the growth in the assay with NCI-H522 lung was -6.22% (active); in the assay with A549/ATCC NSCLC it was 19.7%; in the assay with 786-0 renal, 57.9%; in the assay on COLO 205 colon it was 79.6%; with DU-145 prostate, 23.8%; in the assay on K-562 leukemia it was 0.85% (active). The growth was -0.18% (active) in the assay on MALME-3M melanoma; 29.8% in the assay on MDA-MB-231 breast; 25.7% with RXF 393 renal; 21.1% in the assay with SF-268 CNS; 46.3% in the assay with SF-295 CNS; 14.5% in the assay on SF-539 CNS. Moreover, the growth in the assay on UACC-257 melanoma was 26.8%; in the assay with M14 melanoma it was 36%.

`Cc1ccc2cnc(N)c(C#Cc3cc(C(=O)Nc4ccc(CN5CCN(C)CC5)c(C(F)(F)F)c4)cnc3C)c2c1`: the growth in the assay on NCI-H23 lung was -29.6% (active); in the assay on NCI-H226 lung, 7.1% (active); in the assay with NCI-H322M lung it was 17.8%; with HOP-62 NSCLC it was -35.9% (active); in the assay on NCI-H460 lung, -83% (active); in the assay on HOP-92 NSCLC, -32% (active). Moreover, the growth with NCI-H522 lung is -10.2% (active); in the assay on A549/ATCC NSCLC, -85.5% (active); in the assay with 786-0 renal it was -82.8% (active); in the assay on COLO 205 colon, -41.2% (active); in the assay on DU-145 prostate, -95% (active); in the assay on K-562 leukemia it was -43% (active). Further, the growth was -74.7% (active) with MALME-3M melanoma; -70.5% (active) in the assay with MDA-MB-231 breast; -91.2% (active) with RXF 393 renal; 17.4% in the assay on SF-268 CNS; 37.4% with SF-295 CNS; -85.9% (active) in the assay with SF-539 CNS. The growth with UACC-257 melanoma was 31.9%; in the assay with M14 melanoma, -90.3% (active).

Consider `O=C1C=C(SCCO)C(=O)c2ccccc21`, for which the growth in the assay with NCI-H23 lung was -39% (active); with NCI-H226 lung it was 95.6%; in the assay with NCI-H322M lung it was 69.6%; with HOP-62 NSCLC it was -46.9% (active); with NCI-H460 lung it was 9.52% (active); in the assay on HOP-92 NSCLC, 94.3%. Besides, the growth was 21.6% with NCI-H522 lung; 68.1% with A549/ATCC NSCLC; 70.3% in the assay with 786-0 renal; 76.3% with COLO 205 colon; -96.7% (active) in the assay on DU-145 prostate; -38.4% (active) in the assay on K-562 leukemia. Moreover, the growth in the assay with MALME-3M melanoma was -68.1% (active); in the assay with MDA-MB-231 breast it was 40.2%; in the assay with RXF 393 renal it was 42.4%; with SF-268 CNS, 27.2%; in the assay on SF-295 CNS, -77.4% (active); in the assay on SF-539 CNS, -77.1% (active). Moreover, the growth was 66.7% with UACC-257 melanoma and -86.5% (active) in the assay on M14 melanoma.
